This is an account of results in PubChem BioAssay (NCI).

About 83,000 compounds went through this panel and 20% of them were active in at least one assay; those are over-represented in the sample as a whole.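 Single-concentration screen, 48 h exposure, 96-well plates. Endpoint: percent growth. Below 10 = active.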 Values without a mark were called inactive. The source made the active and inactive calls.

Some test systems named below: NCI-H23 lung; NCI-H226 lung; NCI-H322M lung; HOP-62 NSCLC; NCI-H460 lung; NCI-H522 lung; A549/ATCC NSCLC; 786-0 renal; COLO 205 colon; DU-145 prostate; K-562 leukemia; MALME-3M melanoma; MDA-MB-231 breast; RXF 393 renal; SF-268 CNS; SF-295 CNS; SF-539 CNS; UACC-257 melanoma; M14 melanoma.
Assay in all cases: NCI-60 one-dose screen, 48 h (100 = growth as untreated, 0 = no growth, -100 = all killed)
What all share (conditions): 10 µM unless noted

Consider `CC(=O)OC[C@H]1O[C@@H](n2c(=O)cc(N)[nH]c2=O)C(OC(C)=O)[C@@H]1OC(C)=O` (some centres not stated), for which the growth with NCI-H23 lung was 98.5%; in the experiment with NCI-H226 lung, 90.6%; with NCI-H322M lung it was 105%; in the experiment with HOP-62 NSCLC it was 95%; in the experiment with NCI-H460 lung it was 107%; in the experiment with NCI-H522 lung, 100%. The growth in the experiment with A549/ATCC NSCLC is 97.7%; in the experiment on 786-0 renal, 102%; in the experiment with COLO 205 colon, 115%; in the experiment with DU-145 prostate, 108%; in the experiment with K-562 leukemia it was 108%; with MALME-3M melanoma it was 98.4%. In addition, the growth is 107% in the experiment on MDA-MB-231 breast; 104% with RXF 393 renal; 97.9% in the experiment on SF-268 CNS; 94.2% in the experiment with SF-295 CNS; 98% in the experiment with SF-539 CNS; 98% in the experiment with UACC-257 melanoma. Moreover, the growth with M14 melanoma was 91.3%.

Take `CCN(CC)CCCC(C)Nc1ccnc2ccc(Oc3ccccc3)cc12` (configuration not stated): the growth with NCI-H23 lung was 90.6%; with NCI-H226 lung it was 120%; in the experiment with NCI-H322M lung, 72%; with HOP-62 NSCLC it was 86.6%; with NCI-H460 lung, 95.2%; with NCI-H522 lung it was 36.2%. Besides, the growth in the experiment on A549/ATCC NSCLC is 81.6%; with 786-0 renal it was 72.3%; with COLO 205 colon it was 41.4%; in the experiment with DU-145 prostate it was 88.6%; in the experiment with K-562 leukemia it was 13.7%; with MALME-3M melanoma, -38.6% (active). In addition, the growth was 42.5% in the experiment with MDA-MB-231 breast; 24.5% with RXF 393 renal; 66.2% in the experiment on SF-268 CNS; 93.7% with SF-295 CNS; -41.3% (active) in the experiment with SF-539 CNS; -54.1% (active) in the experiment on UACC-257 melanoma. For the same molecule, the growth with M14 melanoma was -58% (active).

Turning to `Cc1nn(-c2cccc(Cl)c2)c(C)c1N=Nc1ccc(Br)cc1`, the growth with NCI-H23 lung was 96.9%; in the experiment on NCI-H226 lung, 101%; in the experiment on NCI-H322M lung, 102%; with HOP-62 NSCLC, 86.9%; with NCI-H460 lung it was 103%; with NCI-H522 lung, 68.6%. In addition, the growth was 66.1% in the experiment on A549/ATCC NSCLC; 89.7% with 786-0 renal; 102% in the experiment with COLO 205 colon; 101% in the experiment on DU-145 prostate; 89.2% in the experiment with K-562 leukemia; 95.1% with MALME-3M melanoma. Also, the growth in the experiment on MDA-MB-231 breast is 93.1%; in the experiment with RXF 393 renal, 110%; in the experiment with SF-268 CNS, 96.5%; with SF-295 CNS, 91.8%; in the experiment on SF-539 CNS, 90.7%; in the experiment on UACC-257 melanoma, 53.2%. Also, the growth in the experiment on M14 melanoma was 95.6%.

As for `C(=Nc1ccc(-c2ccc(N=Cc3ccccc3)cc2)cc1)c1ccccc1`, the growth was 101% with NCI-H23 lung; 97.4% in the experiment with NCI-H226 lung; 103% in the experiment on NCI-H322M lung; 101% with HOP-62 NSCLC; 116% with NCI-H460 lung; 70% in the experiment with NCI-H522 lung. Further, the growth with A549/ATCC NSCLC was 93.8%; in the experiment with 786-0 renal it was 104%; with COLO 205 colon it was 117%; in the experiment on DU-145 prostate it was 118%; with K-562 leukemia, 95.4%; in the experiment with MALME-3M melanoma it was 94.6%. For the same molecule, the growth in the experiment on MDA-MB-231 breast was 88.2%; with RXF 393 renal, 113%; in the experiment on SF-268 CNS it was 105%; in the experiment with SF-295 CNS, 99.2%; with SF-539 CNS, 107%; in the experiment on UACC-257 melanoma, 109%. For the same molecule, in the experiment on M14 melanoma, the growth is 104%.

Turning to `c1cc(C2CCCCC2)ccc1-c1cnc2nonc2n1`, the growth in the experiment on NCI-H23 lung was 38.7%; in the experiment with NCI-H226 lung it was 47.5%; in the experiment with NCI-H322M lung, 50.1%; in the experiment with HOP-62 NSCLC, 18.5%; in the experiment on NCI-H460 lung it was 14.4%; with NCI-H522 lung it was -2.99% (active). The growth was 34.6% with A549/ATCC NSCLC; 13.5% in the experiment on 786-0 renal; 2.48% (active) in the experiment on COLO 205 colon; 13.8% in the experiment with DU-145 prostate; 5.7% (active) in the experiment with K-562 leukemia; 48.8% with MALME-3M melanoma. The growth in the experiment with MDA-MB-231 breast was 18.6%; in the experiment with RXF 393 renal, -3.18% (active); in the experiment on SF-268 CNS, 32%; with SF-295 CNS it was 28.3%; in the experiment with SF-539 CNS, 0.0756% (active); with UACC-257 melanoma, 42.6%. Also, the growth in the experiment with M14 melanoma was -16.7% (active).

For the molecule `CC(C)(CCc1ccccn1)C(=O)CCCc1ccccn1`, the growth in the experiment on NCI-H23 lung is 106%; in the experiment on NCI-H226 lung, 104%; with NCI-H322M lung, 116%; with HOP-62 NSCLC, 105%; in the experiment with NCI-H460 lung, 106%; in the experiment on NCI-H522 lung, 108%. The growth in the experiment on A549/ATCC NSCLC is 99%; with 786-0 renal, 99.9%; in the experiment on COLO 205 colon it was 96.4%; in the experiment on DU-145 prostate, 109%; in the experiment on K-562 leukemia, 95%; with MALME-3M melanoma, 70.4%. The growth with MDA-MB-231 breast is 96.2%; in the experiment on RXF 393 renal, 117%; in the experiment with SF-268 CNS, 105%; in the experiment on SF-295 CNS, 120%; with SF-539 CNS, 114%; in the experiment with UACC-257 melanoma, 109%. For the same molecule, the growth in the experiment on M14 melanoma is 98.7%.

Take `CCOC(OCC)c1cnc2nc(NC(C)=O)[nH]c(=O)c2n1`: the growth was 102% in the experiment with NCI-H23 lung; 107% with NCI-H226 lung; 101% with NCI-H322M lung; 120% in the experiment with HOP-62 NSCLC; 104% with NCI-H460 lung; 98.8% in the experiment with NCI-H522 lung. Further, the growth with A549/ATCC NSCLC is 99.7%; in the experiment with 786-0 renal, 97.5%; in the experiment with COLO 205 colon, 121%; in the experiment with DU-145 prostate, 107%; with K-562 leukemia, 104%; in the experiment with MALME-3M melanoma, 89.8%. For the same molecule, the growth with MDA-MB-231 breast was 104%; with RXF 393 renal, 110%; in the experiment on SF-268 CNS, 112%; with SF-295 CNS, 109%; with SF-539 CNS it was 108%; in the experiment on UACC-257 melanoma, 109%. The growth in the experiment with M14 melanoma is 100%.

For the molecule `O=C(Nc1cccc(C2=NCCN2)c1)c1ccc(N=Nc2ccc(C(=O)Nc3cccc(C4=NCCN4)c3)cc2)cc1`, the growth in the experiment with NCI-H23 lung is 44.3%; with NCI-H226 lung, 81.5%; in the experiment with NCI-H322M lung it was 64.7%; with HOP-62 NSCLC, 42.3%; with NCI-H460 lung, 41.9%; in the experiment with NCI-H522 lung it was 36.2%. Moreover, the growth was 33.9% in the experiment with A549/ATCC NSCLC; 69.2% in the experiment on 786-0 renal; 64.5% in the experiment with COLO 205 colon; 59.1% with DU-145 prostate; 51.8% in the experiment on K-562 leukemia; 29.7% in the experiment on MALME-3M melanoma. Further, the growth in the experiment with MDA-MB-231 breast was 73.1%; with RXF 393 renal, 105%; in the experiment with SF-268 CNS it was 54.2%; in the experiment with SF-295 CNS, 82.4%; in the experiment with SF-539 CNS, 74%; in the experiment on UACC-257 melanoma it was 55.4%. Also, in the experiment on M14 melanoma, the growth was 64.9%.
